According to PubChem BioAssay AID651789 (National Center for Advancing Translational Sciences (NCATS), 2012):
Inconclusive results are not listed. Active and inactive are the calls of the source. Calls come from the whole dose curve; as a rule, active = well fitted inhibition curve with a large enough effect; inconclusive = small, poorly fitted or top-dose-only effect; inactive = no such curve, though single readings can be large or run the other way.
Potency is the fitted concentration of half-maximal effect.

Assay: Acumen qHTS Assay for Inhibitors of the mTORC1 Signaling Pathway in WT MEF Cells: Hit Validation; note: nearly all actives have a fitted effect of over 60% in size;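 for activity change, negative = inhibition: phospho-rpS6 Ser235/236 immunofluorescence normalised to propidium iodide cell stain; percent of cells above a cutoff set by 7.5 nM rapamycin treated wells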
Conditions: Acumen imaging; series mostly up to 37.3 µM; activity change, negative = inhibition: at the top concentration
How it was run: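 Read-out is immunofluorescent phospho-rpS6 (Ser235/236) normalised to PI-stained cell number, reported as % active cells using a 7.5 nM rapamycin threshold. Cells: WT or Tsc2-/-, p53-/- MEFs, compound-exposed 24 h at 37C; PI count also tracks viability.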
For `CCC1=Nc2cc(C(=O)NC3CCCC3)ccc2Sc2ccc(Cl)cc21`, the Potency was 2.07 µM (active). For `Cn1nc(-c2ccc(OCC(=O)Nc3ccccc3)cc2)c2ccccc2c1=O`, the “activity change, negative = inhibition” value was -6.11% (inactive). With `CC(C)Oc1ccc(CNC(=O)c2ccc3nc(SCc4ccc(F)cc4)n(C)c3c2)cc1` the “activity change, negative = inhibition” value was 1.09% (inactive). In the case of `Cc1ccc(NC(=O)Cn2cc(C(=O)C3CCCCC3)c3ccccc32)cc1`, the “activity change, negative = inhibition” value is reported as 43% (inactive). For `COc1ccc(NC(=O)CSc2nc3ccccc3n2Cc2cccc(OC)c2)cc1`, the “activity change, negative = inhibition” value was -26.4% (inactive). For `CCCCN(C)C(=O)CSc1c2c(nc3ccc(Cl)cc13)CCCC2`, the “activity change, negative = inhibition” value was 6.86% (inactive). In the case of `C=CCc1c(C)nc2nc(SCC(=O)Nc3ccc(C)c(C)c3)nn2c1C`, the Potency is reported as 1.17 µM (active). With `Cc1ccc(NC(=O)c2c(C)oc3ccc(O)c(CN(C)Cc4ccccc4)c23)c(C)c1` the “activity change, negative = inhibition” value was 18.5% (inactive). In the case of `O=C(COc1ccc(F)cc1)Nc1ccc(Cl)c(-c2nc3ccccc3[nH]2)c1`, the “activity change, negative = inhibition” value is reported as 8.46% (inactive). In the case of `CC(C)OCCCn1c(=O)c2ccccc2n2c(-c3ccc(F)cc3)nnc12`, the “activity change, negative = inhibition” value is reported as 8.37% (inactive). In the case of `Cc1ccc(S(=O)(=O)c2nnn3c2nc(NC2CCCCC2)c2sccc23)cc1C`, the “activity change, negative = inhibition” value is reported as -2.29% (inactive). For `CCc1ccccc1NC(=O)CSCc1cnn(-c2ccccc2)c1-n1cccc1`, the “activity change, negative = inhibition” value was -1.53% (inactive). In the case of `COc1cccc(-n2c(-c3ccco3)nc3c(cnn3-c3ccc(C)cc3)c2=O)c1`, the “activity change, negative = inhibition” value is reported as -28.5% (inactive). In the case of `Cc1c(C(=O)OCc2ccccc2)[nH]c2c1C(=O)CC(c1ccc(Cl)cc1)C2` (stereo not given), the Potency is reported as 13.1 µM (active). With `COc1ccc(Cl)cc1NC(=O)CSc1nc(-c2ccco2)cc(C(F)(F)F)n1` the “activity change, negative = inhibition” value was 1.41% (inactive). With `CCCN1C(=O)C(Cc2nc3ccccc3c(=O)n2CC)c2ccccc21` (stereo not given) the “activity change, negative = inhibition” value was 44% (inactive). With `CCN(c1ccccc1)S(=O)(=O)c1cc(C(=O)Nc2ccc(Br)cc2)ccc1F` the Potency was 13.1 µM (active). With `CCNS(=O)(=O)c1cc(-c2nnc(Nc3cccc(C(F)(F)F)c3)c3ccccc23)ccc1C` the “activity change, negative = inhibition” value was 14% (inactive). With `COc1cccc(-c2cc(C(=O)Nc3cnn(Cc4ccc(Cl)cc4Cl)c3)no2)c1` the “activity change, negative = inhibition” value was 6.87% (inactive). In the case of `Nc1nc(Nc2ccccc2F)sc1C(=O)c1ccc(Cl)cc1`, the “activity change, negative = inhibition” value is reported as 37.1% (inactive). With `Cc1cc(C)c(NC(=O)c2sc3nc(C)cc(C)c3c2NC(=O)c2ccccc2)c(C)c1` the “activity change, negative = inhibition” value was 67.9% (inactive). For `CCc1ccc(CN(Cc2ccco2)C(=O)c2cc(-c3ccc(C)c(F)c3)on2)cc1`, the “activity change, negative = inhibition” value was 46.8% (inactive). For `CCN1CCOC(=O)C1CC(=O)Nc1ccc(Br)cc1` (stereo not given), the “activity change, negative = inhibition” value was 11.3% (inactive). For `CCCC1=Nc2cc(C(=O)NC3CCCC3)ccc2Sc2ccc(C)cc21`, the Potency was 0.736 µM (active). With `Cc1cccc(N2CCN(c3ncnc4c3nc3n4CCCCC3)CC2C)c1` (stereo not given) the Potency was 11.7 µM (active). In the case of `CC(C)N(C(=O)CSc1nc2ccc(Cl)cc2[nH]1)c1ccccc1`, the “activity change, negative = inhibition” value is reported as -24% (inactive). For `O=C(CCn1cnc2onc(-c3ccc(F)cc3)c2c1=O)Nc1ccc(F)c(Cl)c1`, the “activity change, negative = inhibition” value was -9.16% (inactive). With `CCC1CN(C(=O)NCc2ccc(F)cc2)c2cc(C)ccc2O1` (stereo not given) the “activity change, negative = inhibition” value was -4.58% (inactive). For `Cc1ccc(NC(=O)CCNS(=O)(=O)c2cccc3nonc23)cc1Cl`, the “activity change, negative = inhibition” value was -0.763% (inactive). In the case of `Cn1nnnc1SCCCNCc1ccccc1OCc1ccc(Cl)cc1`, the “activity change, negative = inhibition” value is reported as -8.66% (inactive). In the case of `Cc1cccn2c(Nc3ccccc3)c(-c3cccs3)nc12`, the “activity change, negative = inhibition” value is reported as 6.87% (inactive). In the case of `CC(C)(C)c1ccc(C2NC(=O)c3n[nH]c(-c4cccs4)c32)cc1` (stereo not given), the “activity change, negative = inhibition” value is reported as 40.3% (inactive). With `CC(C)c1ccc(C2Sc3ccccc3NC3=C2C(=O)c2ccccc23)cc1` (stereo not given) the “activity change, negative = inhibition” value was -17.9% (inactive). In the case of `COc1cc(C)ccc1OCCn1c(-c2ccc(Cl)cc2)nc2ccccc2c1=O`, the “activity change, negative = inhibition” value is reported as 25.2% (inactive). In the case of `CCS(=O)(=O)c1ncc(Cl)c(C(=O)N(Cc2ccccc2)Cc2ccco2)n1`, the Potency is reported as 3.29 µM (active). With `CCc1ccc(CNc2ncc(-c3cccc(OC)c3)n2C)cc1` the “activity change, negative = inhibition” value was -20.4% (inactive). With `CCS(=O)(=O)c1ncc(Cl)c(C(=O)N2CCN(c3ccc(OC)cc3)CC2)n1` the Potency was 10.4 µM (active). For `O=C(NCc1ccccc1Cl)C(=O)NCC(c1cccs1)S(=O)(=O)c1cccs1` (stereo not given), the “activity change, negative = inhibition” value was -22.4% (inactive). In the case of `CC(=O)Nc1cccc(NC(=O)C(=O)NCCc2sc(-c3ccccc3)nc2C)c1`, the Potency is reported as 7.36 µM (active). With `Cc1ccc(-c2cc(C(=O)N3CCN(c4ccccc4)CC3)c3ccccc3n2)cc1C` the “activity change, negative = inhibition” value was -2.1% (inactive).
